Screening data: PubChem BioAssay, Broad Institute
F508del corr: F508del CFTR correction, initial screen, CFBE line, single point; CFBE cells, YFP halide quenching; stimulated with forskolin plus potentiator P3; % fluorescence drop versus neutral controls; activity (quench increase), % at 7.58 µM; 350,000 tested, 0.36% active; AID 720511, 2013;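 active = mean added fluorescence quench of at least 8% versus neutral control, with both replicates also reaching 8%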;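 also: cells transiently co-express mutant CFTR-F508del with the halide-sensitive YFP; corrector assay measuring rescue of mutant channel to the surface after 24 h compound exposure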
FGF22 binding: binders of human FGF22 protein, primary screen, FGF22 synaptogenesis inhibitor project, biophysical, thermal shift, single point. 340,000 tested, 1.5% active. activity (Tm shift, normalised), % at 9.99 µM. Fibroblast growth factor 22 (Homo sapiens), Q9HCT0. AID 651658, 2012. recombinant FGF22 thermal shift, SYPRO orange fluorescence; percent of sucrose octasulfate shift, DMSO zero;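 active = mean Tm shift, scaled 0 neutral to 100 positive control, at about 1.3% or above, every replicate too, limit read from the data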
Target sequence (Q9HCT0 whole entry, looked up): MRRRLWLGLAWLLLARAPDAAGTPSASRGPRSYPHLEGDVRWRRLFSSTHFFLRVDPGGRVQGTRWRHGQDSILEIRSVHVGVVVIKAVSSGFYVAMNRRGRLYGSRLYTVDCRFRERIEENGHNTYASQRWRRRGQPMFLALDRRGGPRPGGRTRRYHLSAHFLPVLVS
Vif inh: HIV Vif self-association inhibitors, primary screen, imaging, HEK293T, single point; HEK293T cells, Vif self-association by quenched fluorescence, 24 h; inhibition, % at 7.49 µM; 340,000 tested, 0.35% active; in the data active = inhibition above about 50%, passing the limit was not always enough
* = called active by the depositor; x = not tested or not shown. A selection: hits, their analogues and other compounds. The true share with any hit is near 1.7%.

SMILES	F508del corr	FGF22 binding	Vif inh
N=c1sccn1CC(=O)Nc1ccc(S(N)(=O)=O)cc1	11*	0	15
CC(=O)N(Cc1ccccc1)Cc1nc2sc(C)c(C)c2c(=O)[nH]1	0	44*	-12
Cc1ccc(S(=O)(=O)N(C)C[C@@H]2Oc3ccc(NC(=O)NC(C)C)cc3C(=O)N([C@H](C)CO)C[C@@H]2C)cc1	0	x	x
C[C@H]1CN([C@@H](C)CO)C(=O)Cc2cc(NC(=O)Nc3cccc4ccccc34)ccc2O[C@@H]1CN(C)C(=O)Nc1ccccc1	-4	0	x
COCCN1CCN(Cc2cn(C)nc2-c2ccc(Oc3ccccc3)cc2)CC1	-1	0	x
CC(=O)c1ccc(OC(=O)C(CCS(C)(=O)=O)N2C(=O)c3ccccc3C2=O)cc1 (stereo not drawn)	x	x	81*
C/C(=N\NC(=O)c1cccc(N/N=C(\C)c2cc(O)ccc2O)c1)c1cc(O)ccc1O	1	43*	-28
C[C@H]1CN([C@@H](C)CO)C(=O)Cc2cc(NS(=O)(=O)c3ccc(Cl)cc3)ccc2O[C@@H]1CN(C)Cc1ccc(C(F)(F)F)cc1	2	0	x
C=CC[C@]1(C(=O)OC)N=C(c2ccc(OCCCO)cc2)O[C@H]1c1ccccc1	0	0	x
CN(C)C(=O)C[C@@H]1CC[C@H]2[C@@H](COC[C@H](O)CN2CC2CCCC2)O1	-1	0	x
O=C(C[C@@H]1CC[C@@H]2[C@H](COC[C@@H](O)CN2C(=O)Nc2ccc(Cl)c(Cl)c2)O1)NC1CCC1	2	0	x
CC(C)NC(=O)N[C@H]1CC[C@H](CCNC(=O)C2CCCC2)O[C@@H]1CO	-2	0	x
Cc1ccc([N+](=O)[O-])cc1CN1CCN(c2ncc(Cc3ccccc3)cn2)CC1	0	43*	x
C[C@@H]1CN([C@@H](C)CO)C(=O)c2cccc(NS(=O)(=O)c3cccs3)c2O[C@@H]1CN(C)S(=O)(=O)c1ccc(Cl)cc1	-2	0	x
CCN(c1ccccc1)S(=O)(=O)c1ccc(Cl)c(C(=O)OCC(=O)NC(=O)C(C)C)c1	1	43*	-6
CCOC(=O)c1c(NC(=O)CSC(=S)N(C)C)sc(C)c1C	x	0	-1
Cc1noc(C)c1NC(=O)N[C@@H]1CC[C@@H](CC(=O)N2CCCCC2)O[C@H]1CO	2	0	x
COc1ccc(S(=O)(=O)N2CCN(Cc3c[nH]c4ccccc34)CC2)cc1	x	x	3
CCC(Sc1nc(C)cc(C)n1)C(=O)Nc1cc(C)on1 (stereo not drawn)	2	44*	1
Cc1nn(-c2ccncc2)c2c1C(=O)CC(C)(C)C2Br (stereo not drawn)	-4	0	4
COc1ccc(-n2c(CNC(=O)COc3ccc(Cl)cc3)n[nH]c2=S)cc1	-4	0	18
CCCCOc1ccc(Cc2c(COCC)[nH]c(=S)[nH]c2=O)cc1	1	x	-17
C/C=C/c1ccc2c(c1)O[C@@H](CN(C)C(=O)NC1CCCC1)[C@H](C)CN([C@H](C)CO)S2(=O)=O	x	0	x
O=C(NCC(c1ccc(F)cc1)N1CCOCC1)c1cc(F)c(F)c(F)c1F (stereo not drawn)	-4	43*	-3
CCCC#Cc1ccc2c(c1)O[C@@H](CN(C)C(=O)c1ccccn1)[C@@H](C)CN([C@@H](C)CO)S2(=O)=O	3	0	x
SMILES	F508del corr	FGF22 binding	Vif inh
Cc1cn(Cc2ccccc2)c(=O)[nH]c1=O	x	x	-2
CCS(=O)(=O)N1CC2(CN(C(=O)Nc3c(C)noc3C)[C@@H](CO)c3c2c2ccc(OC)cc2n3C)C1	-2	0	x
C[C@@H]1CN([C@@H](C)CO)C(=O)c2cc(NS(=O)(=O)c3ccc(F)cc3)ccc2O[C@@H](C)CCCCO[C@@H]1CN(C)C	-2	0	x
Cc1ccccc1/C=C/C(=O)N1CCOCC1	0	43*	0
COc1ccc(Nc2nc3cc(-c4ccsc4)sc3c(=O)n2C)cc1OC	-1	0	16
O=C(CCN1C(=O)c2cccc3cccc(c23)C1=O)NCc1ccco1	2	44*	-7
CCN(C(=O)CSc1nnc(-c2ccccc2Br)o1)C1CCS(=O)(=O)C1 (stereo not drawn)	2	0	0
C[C@@H]1CN([C@H](C)CO)C(=O)c2cc(NC(=O)Nc3cccc4ccccc34)ccc2O[C@@H]1CN(C)Cc1ccc(C(=O)Nc2ccccc2N)cc1	1	0	x
CCOC(=O)NN1C(=O)c2ccccc2NC1c1ccc(OC)c(OC)c1 (stereo not drawn)	1	43*	8
O=C(N/N=C/c1c[nH]c2ccccc12)c1ccc(Br)cc1	-1	0	2
CCOC(=O)C1(CC2CC2)CCN(Cc2cn[nH]c2-c2cccc(F)c2)CC1	2	44*	6
COc1ccc(CNC(=S)Nc2ccc(Br)cc2)cc1	0	0	-3
CC(C)(C)c1nc(SCC(=O)N2CC(=O)Nc3ccccc32)c2ccccc2n1	0	44*	-1
O=S(=O)(c1ccc(F)cc1)N1CCCC1	0	0	8
O=C(Nc1cccc(NC(=O)c2cc([N+](=O)[O-])ccc2Cl)n1)c1cc([N+](=O)[O-])ccc1Cl	x	x	58*
COc1cccc(Nc2nc3cc(OC)ccc3cc2C#N)c1	0	0	-5
Cc1ccc(NC(=O)CCN2C(=O)c3cccc4cccc(c34)C2=O)cc1	x	0	6
O=[N+]([O-])c1c(Nc2ccccc2O)cc(Cl)c2nonc12	-6	0	1
CC(C(=O)O)n1ncc2ccccc2c1=O (stereo not drawn)	-4	0	-7
CCCNC(=O)Nc1ccc2c(c1)C(=O)N(C)C[C@H](OC)[C@H](C)CN(Cc1ccccn1)[C@@H](C)CO2	-4	x	x
O=C(NCC(F)(F)F)[C@H]1[C@H](CO)[C@H]2Cn3c(cccc3=O)[C@@H]1N2C(=O)C1CCCC1	-1	0	x
COCCN1C[C@@H](CO)O[C@@H](n2cnc3c(NCc4cc(OC)c(OC)c(OC)c4)ncnc32)C1	-5	0	3
Cc1ccc(NC(=O)Cc2nc(-c3c[nH]c(C(=O)N4CCCC4)c3)cs2)c(C)c1	8.8*	0	-6
COCC(=O)Nc1ccc2c(c1)[C@@H]1C[C@H](CC(=O)NCc3ccc(OC)cc3)O[C@@H](CO)[C@@H]1O2	2	0	x
CCc1cc(=O)oc2cc(OC(C)C(=O)NCc3ccccn3)ccc12 (stereo not drawn)	-8	0	58*
Cc1ccc(S(=O)(=O)Nc2ccc3c(c2)C(=O)N([C@H](C)CO)C[C@@H](C)[C@H](CN(C)C(=O)Nc2ccc4c(c2)OCO4)O3)cc1	-1	x	x
O=C(CN1C(=O)C2C3C=CC(C3)C2C1=O)Nc1ccc2nccnc2c1 (stereo not drawn)	-1	1	0
COC(=O)c1c(CC[C@@H](CO)NC(=O)N[C@H](Cn2cc(Cc3ccccc3)nn2)C(C)C)oc(C(C)=O)c1C(=O)OC	0	0	x
CN(C)S(=O)(=O)c1ccc(NC(=O)CN2CCC(Cc3ccccc3)CC2)cc1	-1	44*	8
